In PubChem BioAssay (EPA / NIEHS):
Records with an inconclusive call do not appear. The source holds several records for some structures; these can differ, active in one and inactive in another. Calls of active or inactive are those of the source. Rule for the calls, unless noted: active = hit-call score of the fitted dose curve at least 0.9, where 1 is the maximum; inactive = score below 0.9.

Key:
[1] = target: Nuclear respiratory factor 1 (Homo sapiens) (UniProt Q16656); experiment: ATG_NRF1_CIS: Attagene CIS-FACTORIAL HepG2 Assay for human Nuclear Respiratory Factor 1 (NRF1) Orphan Gene (AID 2282987); details: HepG2 NRF1 cis-element reporter, Attagene multiplex; actives raise or lower the signal
Nuclear respiratory factor 1 (Homo sapiens), sequence (Q16656 whole entry, looked up): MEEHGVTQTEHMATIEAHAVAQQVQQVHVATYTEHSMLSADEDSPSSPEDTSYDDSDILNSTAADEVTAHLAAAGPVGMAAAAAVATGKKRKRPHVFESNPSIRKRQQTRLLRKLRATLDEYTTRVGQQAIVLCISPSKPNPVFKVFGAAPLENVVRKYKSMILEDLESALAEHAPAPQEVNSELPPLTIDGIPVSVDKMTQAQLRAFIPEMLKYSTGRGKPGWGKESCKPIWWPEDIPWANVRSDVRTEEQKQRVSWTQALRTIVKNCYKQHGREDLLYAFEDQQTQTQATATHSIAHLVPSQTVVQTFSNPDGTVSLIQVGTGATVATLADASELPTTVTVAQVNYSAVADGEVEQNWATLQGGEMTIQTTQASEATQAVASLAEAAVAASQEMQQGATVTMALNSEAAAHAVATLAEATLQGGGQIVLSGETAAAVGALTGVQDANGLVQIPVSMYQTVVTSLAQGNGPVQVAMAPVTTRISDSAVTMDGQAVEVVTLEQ
How it was run: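 Measured: fluorescent reporter-specific RT-PCR products from transfected HepG2 cells, separated by capillary electrophoresis. Exposure lasted 24 h. Analysis used bidirectional curve fitting with DMSO as negative control.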

[2] = ATG_NFI_CIS: Attagene CIS-FACTORIAL HepG2 Assay for human Nuclear Factor I (NFI) (AID 2282989); details: HepG2 cis-regulatory reporter, NFI response element transcription; actives raise or lower the signal
How it was run: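 Cells: human liver HepG2, transiently transfected with promoter-regulated reporter transcription units. Exposure 24 h. Detection: fluorescent RT-PCR products separated by capillary electrophoresis, normalised to DMSO negative control.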

[3] = target: Myc proto-oncogene protein (Homo sapiens) (UniProt P01106); experiment: ATG_Myc_CIS: Attagene CIS-FACTORIAL HepG2 Assay for human Myelocytomatosis (Myc) Proto-Oncogene Transcription Factor (AID 2282990); details: HepG2, Attagene cis-reporter transcription factor activity; actives raise or lower the signal
Myc proto-oncogene protein (Homo sapiens), sequence (P01106 whole entry, looked up, the tested form may be a part): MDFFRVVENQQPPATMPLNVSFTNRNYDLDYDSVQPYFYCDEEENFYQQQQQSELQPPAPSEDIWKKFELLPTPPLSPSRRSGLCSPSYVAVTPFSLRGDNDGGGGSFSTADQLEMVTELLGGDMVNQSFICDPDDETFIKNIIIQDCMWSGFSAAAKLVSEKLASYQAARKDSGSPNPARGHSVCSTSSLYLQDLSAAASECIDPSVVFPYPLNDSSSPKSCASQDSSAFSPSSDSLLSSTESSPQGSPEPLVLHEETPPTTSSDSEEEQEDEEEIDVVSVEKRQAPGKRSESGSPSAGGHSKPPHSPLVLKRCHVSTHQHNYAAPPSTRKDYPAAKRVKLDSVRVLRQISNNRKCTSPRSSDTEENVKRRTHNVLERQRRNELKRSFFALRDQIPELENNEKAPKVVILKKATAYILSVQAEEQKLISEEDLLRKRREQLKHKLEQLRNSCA
How it was run: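 After 24 h chemical treatment of HepG2 cells carrying multiplexed cis-regulated reporter constructs, reporter transcripts quantified by RT-PCR and capillary electrophoresis of fluorescent fragments. Gain or loss fitted against DMSO baseline.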

[4] = ATG_NRF2_ARE_CIS: Attagene CIS-FACTORIAL HepG2 Assay for human Nuclear Factor Erythroid 2 Related Factor 2 (NFR2) response to Antioxidant Response Elements (ARE) (AID 2282992); details: HepG2 Attagene ARE/NRF2 reporter, transcription factor activity; actives raise or lower the signal;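 for AC50: reporter mRNA level measured by RT-PCR and capillary electrophoresis fluorescence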
How it was run: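 Multiplexed reporter mRNA profiling in HepG2 after a 24 h chemical exposure. Curves fitted in both directions relative to DMSO negative control.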

[5] = ATG_Oct_MLP_CIS: Attagene CIS-FACTORIAL HepG2 Assay for human Octamer-Binding Transcription Factor (Oct) (AID 2282993); details: HepG2 Attagene cis-factorial Oct reporter, mRNA; actives raise or lower the signal
How it was run: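 HepG2, transient MRTU transfection, cis promoter elements; 24 h dosing; RT-PCR/CE fluorescence read-out of reporter mRNA; fit both directions vs DMSO.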

[6] = target: Cellular tumor antigen p53 (Homo sapiens) (UniProt P04637); experiment: ATG_p53_CIS: Attagene CIS-FACTORIAL HepG2 Assay for human p53 Transcription Factor (AID 2282994); details: HepG2 p53 cis-element reporter, Attagene mRNA; actives raise or lower the signal
Cellular tumor antigen p53 (Homo sapiens), sequence (P04637 whole entry, looked up): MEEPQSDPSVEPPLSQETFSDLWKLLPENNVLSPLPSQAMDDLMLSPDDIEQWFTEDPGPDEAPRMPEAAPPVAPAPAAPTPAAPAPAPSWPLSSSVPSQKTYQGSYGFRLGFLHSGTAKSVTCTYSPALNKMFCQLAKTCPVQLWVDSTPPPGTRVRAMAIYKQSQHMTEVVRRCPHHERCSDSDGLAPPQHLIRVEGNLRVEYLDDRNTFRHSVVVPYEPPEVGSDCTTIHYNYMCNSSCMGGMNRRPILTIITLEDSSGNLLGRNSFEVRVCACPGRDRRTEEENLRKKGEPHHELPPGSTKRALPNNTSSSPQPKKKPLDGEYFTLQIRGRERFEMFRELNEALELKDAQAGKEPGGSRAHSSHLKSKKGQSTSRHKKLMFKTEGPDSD
How it was run: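 Multiplexed reporter mRNA assay in human HepG2 liver cells; cis-regulated units report endogenous factor activity. Values come from bidirectional curve fitting against DMSO negative control after 24 h treatment.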

[7] = BSK_3C_uPAR: BioMAP Diversity Plus: 3C Assay for Urokinase-type plasminogen activator receptor (uPAR) Biomarker Activity (AID 2282998); details: BioMAP 3C HUVEC, uPAR biomarker ELISA; actives raise or lower the signal
How it was run: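 A multiplexed primary-cell system built on human umbilical vein endothelium was used, with chemical present for 24 h before reading. Cell-surface uPAR was detected by ELISA; signal change in either direction counted against DMSO.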

[8] = BSK_3C_VCAM1: BioMAP Diversity Plus: 3C Assay for Vascular cell adhesion molecule 1 (VCAM1) Biomarker Activity (AID 2282999); details: BioMAP 3C HUVEC, VCAM1 ELISA, cytokine-stimulated; actives raise or lower the signal
How it was run: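 Endothelial cells from human umbilical vein are treated with test chemical. At 24 h, VCAM-1 is measured by ELISA, and responses in either direction are fitted relative to DMSO.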

[9] = BSK_4H_Eotaxin3: BioMAP Diversity Plus: 4H Assay for Eotaxin 3 Biomarker Activity (AID 2283000); details: primary human endothelial cells (HUVEC); actives raise or lower the signal
How it was run: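 Chemicals were added to human umbilical vein endothelium cultures, and Eotaxin-3 was quantified by ELISA at 24 h. Values were derived by bidirectional fitting with DMSO serving as negative control and activity baseline.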

[10] = target: human Peroxisome Proliferator-activated Receptor delta (PPARd), PPARD (gene 5467) (UniProt Q03181); experiment: ATG_PPARd_TRANS: Attagene TRANS-FACTORIAL HepG2 Assay for human Peroxisome Proliferator-activated Receptor delta (PPARd) (AID 2283002; active = hit-call score of the fitted dose curve at least 0.9, where 1 is the maximum)
human Peroxisome Proliferator-activated Receptor delta (PPARd), PPARD (gene 5467), sequence (Q03181 whole entry, looked up, the tested form may be a part): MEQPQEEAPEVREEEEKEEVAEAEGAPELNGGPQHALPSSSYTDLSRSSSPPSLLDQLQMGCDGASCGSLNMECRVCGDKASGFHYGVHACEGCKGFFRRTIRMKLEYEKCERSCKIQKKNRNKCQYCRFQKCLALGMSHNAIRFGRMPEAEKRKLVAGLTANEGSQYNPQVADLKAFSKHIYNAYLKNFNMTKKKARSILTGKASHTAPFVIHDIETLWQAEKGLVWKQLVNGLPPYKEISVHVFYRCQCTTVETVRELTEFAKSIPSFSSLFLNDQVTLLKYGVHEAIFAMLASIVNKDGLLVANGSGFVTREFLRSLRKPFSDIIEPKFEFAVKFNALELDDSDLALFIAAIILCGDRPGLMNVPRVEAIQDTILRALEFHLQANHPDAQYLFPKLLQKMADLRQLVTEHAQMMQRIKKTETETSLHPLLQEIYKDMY
How it was run: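 Read-out is induced reporter mRNA, quantified by RT-PCR with fluorescent labelling and capillary electrophoresis after 24 h dosing. Cells are HepG2 transiently carrying multiple GAL4-UAS reporter units driven by exogenous NR-GAL4 chimeras; DMSO serves as baseline.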

[11] = target: Retinoic acid receptor alpha (Homo sapiens) (UniProt P10276); experiment: ATG_RARa_TRANS: Attagene TRANS-FACTORIAL HepG2 Assay for human Retinoic Acid Receptor alpha (RARa) (AID 2283005; active = hit-call score of the fitted dose curve at least 0.9, where 1 is the maximum)
Retinoic acid receptor alpha (Homo sapiens), sequence (P10276 whole entry, looked up, the tested form may be a part): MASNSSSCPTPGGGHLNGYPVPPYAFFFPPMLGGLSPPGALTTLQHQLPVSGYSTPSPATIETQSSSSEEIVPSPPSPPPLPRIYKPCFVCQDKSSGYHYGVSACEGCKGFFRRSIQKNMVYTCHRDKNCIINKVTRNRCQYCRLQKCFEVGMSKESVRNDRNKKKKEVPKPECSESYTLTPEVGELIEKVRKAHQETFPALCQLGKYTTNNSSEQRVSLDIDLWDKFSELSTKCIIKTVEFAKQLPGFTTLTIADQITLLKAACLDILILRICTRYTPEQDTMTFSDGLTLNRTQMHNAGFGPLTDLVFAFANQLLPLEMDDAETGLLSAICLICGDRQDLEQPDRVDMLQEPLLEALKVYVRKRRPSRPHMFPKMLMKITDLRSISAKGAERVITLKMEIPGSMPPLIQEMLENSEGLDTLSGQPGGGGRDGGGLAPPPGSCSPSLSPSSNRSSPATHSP
How it was run: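 Reporter transcripts, measured by RT-PCR with fluorescent labeling and capillary electrophoresis after 24 h dosing, reflect activity of an exogenous human RARa–GAL4 fusion in transiently transfected HepG2. Fitted for increase relative to DMSO.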

[12] = BSK_3C_Proliferation: Cell Proliferation Assessment in the BioMAP Diversity Plus: 3C Assay (AID 2283006); details: primary human endothelial cells (HUVEC);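 for AC50: potency may reflect either rise or fall in cell number versus DMSO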
How it was run: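 Proliferation of human vascular endothelial primary cells after 48 h dosing, quantified as SRB-stained protein at 560 nm relative to DMSO.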

[13] = target: Peroxisome proliferator-activated receptor gamma (Homo sapiens) (UniProt P37231); experiment: ATG_PPARg_TRANS: Attagene TRANS-FACTORIAL HepG2 Assay for human Peroxisome Proliferator-activated Receptor-gamma (PPARg) (AID 2283007; active = hit-call score of the fitted dose curve at least 0.9, where 1 is the maximum)
Peroxisome proliferator-activated receptor gamma (Homo sapiens), sequence (P37231 whole entry, looked up): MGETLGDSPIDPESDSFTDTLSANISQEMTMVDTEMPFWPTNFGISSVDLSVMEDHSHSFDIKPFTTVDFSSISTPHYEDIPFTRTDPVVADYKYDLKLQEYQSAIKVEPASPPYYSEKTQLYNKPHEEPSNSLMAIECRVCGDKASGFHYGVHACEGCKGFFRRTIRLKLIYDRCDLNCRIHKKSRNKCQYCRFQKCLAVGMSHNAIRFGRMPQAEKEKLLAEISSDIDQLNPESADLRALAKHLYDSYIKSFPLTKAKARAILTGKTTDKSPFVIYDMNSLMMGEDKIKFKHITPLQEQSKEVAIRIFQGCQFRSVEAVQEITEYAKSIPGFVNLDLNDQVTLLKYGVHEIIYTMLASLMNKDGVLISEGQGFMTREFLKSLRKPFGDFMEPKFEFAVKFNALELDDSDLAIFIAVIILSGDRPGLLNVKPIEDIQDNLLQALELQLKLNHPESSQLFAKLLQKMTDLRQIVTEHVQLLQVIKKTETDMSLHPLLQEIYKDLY
How it was run: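 Twenty-four hours after chemical dosing of transiently transfected HepG2 cells, isolated RNA was converted to cDNA, reporter sequences amplified and 6-FAM-labelled, then HpaI-digested and analysed by capillary electrophoresis. Signal increase against DMSO was fitted.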

[14] = target: Nuclear receptor subfamily 1 group I member 2 (Homo sapiens) (UniProt O75469); experiment: ATG_PXR_TRANS: Attagene TRANS-FACTORIAL HepG2 Assay for human Pregnane X Receptor (PXR) (AID 2283008; active = hit-call score of the fitted dose curve at least 0.9, where 1 is the maximum)
Nuclear receptor subfamily 1 group I member 2 (Homo sapiens), sequence (O75469 whole entry, looked up, the tested form may be a part): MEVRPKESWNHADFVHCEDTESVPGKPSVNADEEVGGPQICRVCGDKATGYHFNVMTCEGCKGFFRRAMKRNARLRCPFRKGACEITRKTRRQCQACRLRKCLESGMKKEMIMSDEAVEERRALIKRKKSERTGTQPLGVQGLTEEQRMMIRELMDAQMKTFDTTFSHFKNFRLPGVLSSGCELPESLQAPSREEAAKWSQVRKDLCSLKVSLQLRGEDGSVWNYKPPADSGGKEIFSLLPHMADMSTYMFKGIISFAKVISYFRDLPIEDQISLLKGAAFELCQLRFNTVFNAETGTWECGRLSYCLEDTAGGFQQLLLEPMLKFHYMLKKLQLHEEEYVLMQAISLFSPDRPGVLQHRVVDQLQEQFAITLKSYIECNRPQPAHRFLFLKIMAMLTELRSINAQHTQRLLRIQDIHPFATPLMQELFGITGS
How it was run: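 Measures mRNA induction of a GAL4-UAS-driven reporter in human HepG2 cells transiently expressing PXR fused to Gal4, following 24 h treatment. DMSO served as negative control and baseline.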

[15] = read-out: Intercellular Adhesion Molecule 1 (ICAM1), ICAM1 (gene 3383); experiment: BSK_3C_ICAM1: BioMAP Diversity Plus: 3C Assay for Intercellular Adhesion Molecule 1 (ICAM1) Biomarker Activity (AID 2283003); details: primary human endothelial cells (HUVEC); actives raise or lower the signal
How it was run: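 Human vascular endothelial primary cells, 3C conditions, 24 h treatment. ICAM-1 by ELISA.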

[16] = target: human Retinoic Acid Receptor gamma (RARg), RARG (gene 5916) (UniProt P13631); experiment: ATG_RARg_TRANS: Attagene TRANS-FACTORIAL HepG2 Assay for human Retinoic Acid Receptor gamma (RARg) (AID 2283009; active = hit-call score of the fitted dose curve at least 0.9, where 1 is the maximum)
human Retinoic Acid Receptor gamma (RARg), RARG (gene 5916), sequence (P13631 whole entry, looked up, the tested form may be a part): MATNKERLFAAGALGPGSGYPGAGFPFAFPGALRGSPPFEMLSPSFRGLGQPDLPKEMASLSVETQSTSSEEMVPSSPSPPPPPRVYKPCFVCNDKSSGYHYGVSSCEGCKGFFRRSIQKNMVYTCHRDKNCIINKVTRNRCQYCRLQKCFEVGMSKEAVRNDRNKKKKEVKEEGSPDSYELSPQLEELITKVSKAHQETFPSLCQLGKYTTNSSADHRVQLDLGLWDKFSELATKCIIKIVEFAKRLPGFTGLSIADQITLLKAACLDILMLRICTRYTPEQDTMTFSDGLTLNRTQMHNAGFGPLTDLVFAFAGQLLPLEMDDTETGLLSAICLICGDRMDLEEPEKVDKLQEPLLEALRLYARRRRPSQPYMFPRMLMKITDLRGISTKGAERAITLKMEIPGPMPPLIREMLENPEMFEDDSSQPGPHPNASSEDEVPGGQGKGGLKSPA
How it was run: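 HepG2, RARg-GAL4 TRANS system, 24 h exposure; reporter mRNA by RT-PCR + CE fluorescence; increase over DMSO.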

[17] = BSK_3C_TissueFactor: BioMAP Diversity Plus: 3C Assay for Tissue Factor Biomarker Activity (AID 2282997); details: BioMAP 3C HUVEC, tissue factor biomarker readout; actives raise or lower the signal
How it was run: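 ELISA read-out of Tissue Factor levels on human umbilical vein endothelium collected 24 h after chemical dosing. Gain or loss of signal was fitted relative to DMSO.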

[18] = target: human Retinoic Acid Receptor beta (RARb), RARB (gene 5915) (UniProt P10826); experiment: ATG_RARb_TRANS: Attagene TRANS-FACTORIAL HepG2 Assay for human Retinoic Acid Receptor beta (AID 2283004; active = hit-call score of the fitted dose curve at least 0.9, where 1 is the maximum)
human Retinoic Acid Receptor beta (RARb), RARB (gene 5915), sequence (P10826 whole entry, looked up): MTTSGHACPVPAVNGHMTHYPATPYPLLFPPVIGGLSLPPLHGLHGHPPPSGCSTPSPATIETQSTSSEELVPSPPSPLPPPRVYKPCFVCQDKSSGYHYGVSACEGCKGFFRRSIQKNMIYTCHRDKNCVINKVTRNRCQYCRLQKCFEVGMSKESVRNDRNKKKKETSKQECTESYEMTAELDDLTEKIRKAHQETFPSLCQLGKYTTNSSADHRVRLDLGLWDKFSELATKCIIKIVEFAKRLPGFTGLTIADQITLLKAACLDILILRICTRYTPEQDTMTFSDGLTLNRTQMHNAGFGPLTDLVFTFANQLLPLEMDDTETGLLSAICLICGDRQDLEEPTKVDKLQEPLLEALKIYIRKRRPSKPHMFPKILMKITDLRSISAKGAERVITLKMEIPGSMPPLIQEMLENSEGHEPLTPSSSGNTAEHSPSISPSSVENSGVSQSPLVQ
How it was run: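 Transient transfection of HepG2 with multiple reporter units → chemical dosing, 24 h → total RNA isolation → RT with oligo(dT) → reporter-specific PCR, 6-FAM primer extension, HpaI digest → capillary electrophoresis. Positive direction vs DMSO control.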

[19] = target: human Peroxisome Proliferator-activated Receptor alpha (PPARa), PPARA (gene 5465) (UniProt Q07869); experiment: ATG_PPARa_TRANS: Attagene TRANS-FACTORIAL HepG2 Assay for human Peroxisome Proliferator-activated Receptor alpha (PPARa) (AID 2283001; active = hit-call score of the fitted dose curve at least 0.9, where 1 is the maximum)
human Peroxisome Proliferator-activated Receptor alpha (PPARa), PPARA (gene 5465), sequence (Q07869 whole entry, looked up, the tested form may be a part): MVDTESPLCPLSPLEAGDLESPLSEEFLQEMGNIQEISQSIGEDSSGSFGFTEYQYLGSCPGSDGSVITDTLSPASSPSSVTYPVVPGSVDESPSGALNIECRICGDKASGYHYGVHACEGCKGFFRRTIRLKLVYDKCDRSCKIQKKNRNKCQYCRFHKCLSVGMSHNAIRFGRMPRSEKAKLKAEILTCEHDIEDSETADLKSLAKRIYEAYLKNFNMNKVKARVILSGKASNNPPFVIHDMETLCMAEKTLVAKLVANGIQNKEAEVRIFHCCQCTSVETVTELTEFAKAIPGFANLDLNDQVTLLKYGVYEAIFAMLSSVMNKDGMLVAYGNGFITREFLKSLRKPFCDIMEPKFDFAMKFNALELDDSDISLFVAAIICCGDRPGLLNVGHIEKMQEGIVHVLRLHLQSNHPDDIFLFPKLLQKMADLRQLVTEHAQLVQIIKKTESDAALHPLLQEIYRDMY
How it was run: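 Reporter transcripts from GAL4-UAS units in transfected HepG2 were quantified 24 h after dosing. Detection used reverse transcription, PCR, fluorescent primer extension and capillary electrophoresis, with DMSO as baseline.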

Measured: AC50

CCCCC(CC)C(=O)OCCOCCOCCOC(=O)C(CC)CCCC (stereo unspecified)
active: [14] 27.5 µM
not listed: [15] | [16] | [17] | [18] | [19]
inactive: all other assays above

COc1cc2c(c(OC)c1OC)-c1ccc(OC)c(=O)cc1[C@@H](NC(C)=O)CC2
active: [1] 0.257 µM | [7] 0.149 µM | [8] 0.404 µM | [9] 0.148 µM | [12] 0.148 µM
inactive: [2] | [3] | [4] | [5] | [15] | [13] | [14] | [16]

Cc1nc(-c2ccccn2)ncc1C(=O)Nn1cc(C)c2cc(F)ccc21
active: [7] 20 µM | [13] 7.87 µM | [14] 0.775 µM
not listed: [6] | [11] | [15] | [16] | [19]
inactive: all other assays above

OCCNCCO
not listed: [6] | [11] | [13] | [14] | [16] | [17] | [18] | [19]
inactive: all other assays above

S=P(N1CC1)(N1CC1)N1CC1
active: [5] 170 µM | [12] 13.1 µM
inactive: [1] | [2] | [3] | [5] | [6] | [7] | [8] | [9] | [19] | [10] | [15] | [11] | [13] | [14]

C=CN1CCCC1=O
inactive: [1] | [2] | [3] | [4] | [5] | [6] | [7] | [8] | [9] | [12]

OCc1ccccc1
not listed: [6] | [10] | [14] | [15] | [16] | [17]
inactive: all other assays above

OC[C@H]1O[C@@](CO)(O[C@H]2O[C@H](CO)[C@@H](O)[C@H](O)[C@H]2O)[C@@H](O)[C@@H]1O
inactive: [1] | [2] | [3] | [5] | [7] | [8] | [9] | [18] | [12] | [13]
active: [4] 58.6 µM

CCCCCCCCN(C)C
not listed: [10] | [11] | [13] | [17] | [18] | [19]
inactive: all other assays above

COCc1nnc(-c2ccc[n+]([O-])c2)n1-c1c(Cl)c(Cl)cc2[nH]c(=O)c(=O)[nH]c12
not listed: [6] | [10] | [11] | [13] | [16] | [18] | [19]
inactive: all other assays above

O=C(O)CO
not listed: [6] | [7] | [8] | [9] | [12] | [15] | [16] | [17]
inactive: all other assays above

Cc1ccc(S(=O)(=O)NC(=O)NN2CCCCCC2)cc1
not listed: [6] | [10] | [11] | [15] | [18]
inactive: all other assays above

CCOc1ccc2[nH]cc(C(=O)NCc3ccccc3)c(=O)c2n1
active: [4] 9.32 µM | [14] 13 µM
not listed: [6] | [11] | [15] | [16] | [17] | [18] | [19]
inactive: all other assays above

C[Si](C)(C)C(F)(F)C(F)(F)C(F)(F)F
not listed: [4] | [15]
inactive: all other assays above
